Reference: PubChem BioAssay (NCATS)
Results filed as inconclusive are left out. Where a call stands in place of a potency, no number is given. Activity calls are given as the source filed them. Calls follow the shape of the dose curve; as a rule, active = well fitted curve in the direction sought with a large enough effect; inconclusive = small, poorly fitted or top-dose-only effect, or another doubt; inactive = no such curve, though single readings can be large; an effect the other way counts as inactive or inconclusive.

Tests used:
[1] = Primary qHTS for inhibitors of nuclear receptor binding SET domain protein 2 (NSD2) in an isogenic RCH-ACV NSD2 p.E1099K mutant (9B) (AID 1645876); conditions: RCH-ACV NSD2 E1099K (9B) viability, CellTiter-Glo, 72 h; series mostly up to 44.9 µM
[2] = Primary qHTS for inhibitors of nuclear receptor binding SET domain protein 2 (NSD2) in an RCH-ACV wild type WT cells (2C) (AID 1645877); conditions: RCH-ACV (leukaemia line) NSD2 WT (2C) viability, CellTiter-Glo, 72 h; series mostly up to 44.9 µM; also: potency is read from the fitted curve at half-maximal effect
Also: nearly all actives have a fitted effect of over 70% in size.

CCC1CC2C(C)=CC3CCCCC3C2(C)C2(OC(=O)C(C)(O)OC2=O)O1 (stereo not given)
Potency [1]: inactive | Potency [2]: inactive

COC(=O)C12C(=O)C(C)=C(O)C1(C)C(C)=CC1C34CCC(OC3=O)C(C)(C)C4CCC12C (stereo not given)
Potency [1]: inactive | Potency [2]: inactive

CO[C@@H]1CC[C@H](OC[C@]2(COC(=O)c3ccc(C)[nH]3)[C@H](OC(C)=O)CC[C@@]3(C)[C@@H]4CC=C(C)[C@@H](C5=C(O)C(=O)OC5O)[C@]4(C)CC[C@@H]32)O[C@H]1C (stereo not given in full)
Potency [1]: inactive | Potency [2]: inactive

CC(C)C1=CC2=CCC3[C@](C)(CCC[C@@]3(C)C(=O)O)C2CC1=O (stereo not given in full)
Potency [1]: inactive | Potency [2]: inactive

C=C1CC2(C(=O)O)CC1CCC2C1(C)CCCC2(C)C(=O)OC(O)C21 (stereo not given)
Potency [1]: inactive | Potency [2]: inactive

CCCCS(=O)(=O)Nc1ncnc(OCCOc2ncc(Br)cn2)c1-c1ccc(Br)cc1
Potency [1]: inactive | Potency [2]: inactive

CC(C)C(C#N)O[C@@H]1O[C@H](CO[C@@H]2OC[C@](O)(CO)[C@H]2O)[C@@H](O)[C@H](O)[C@H]1O (stereo not given in full)
Potency [1]: inactive | Potency [2]: inactive

C[C@@H]1C[C@H]2[C@@H]3CCC4=CC(=O)C=C[C@]4(C)[C@@]3(F)[C@@H](O)C[C@]2(C)[C@@]1(O)C(=O)COP(=O)(O)O
Potency [1]: inactive | Potency [2]: 0.0916 µM (active)

CC(C)CNC(=O)/C=C/CCCCc1ccc2c(c1)OCO2
Potency [1]: inactive | Potency [2]: inactive

COc1cc(/C=C/C(=O)O[C@H]2[C@H](O)[C@@H](CO)O[C@@]2(CO)O[C@H]2O[C@H](COC(=O)c3ccc(O)cc3)[C@@H](O)[C@H](O)[C@H]2O)cc(OC)c1OC
Potency [1]: inactive | Potency [2]: inactive
